PubChem BioAssay AID686979 (National Center for Advancing Translational Sciences (NCATS), 2013)
The whole screen tested about 420,000 compounds, of which about 50,000 (12%) were called active. About 26% were inconclusive and are not listed. Many of the other results were omitted from the sample, so actives are more common in it than they were. Unmarked numbers belong to inactive results. The call rests on the fitted dose curve; in most records, active means well fitted inhibition curve with a large enough effect; inconclusive means small, poorly fitted or top-dose-only effect; inactive means flat fitted curve, though single readings scatter.

assay: qHTS for Inhibitors of human tyrosyl-DNA phosphodiesterase 1 (TDP1): qHTS in cells in presence of CPT; settings: chicken DT40 Tdp1-/-;hTDP1 cells + 20 nM CPT, ATP luminescence, 48 h; series mostly up to 46.2 µM; activity change, negative = growth inhibition: at the top concentration; further: nearly all actives have a fitted effect of over 55% in size
In short: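 Chicken DT40 Tdp1-/- cells complemented with human TDP1, 400 cells/well, exposed to compounds plus 20 nM camptothecin for at least 48 h at 37 C; viability read as ATP content by CellTiter-Glo luminescence.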
On the % scale 0 is the no-effect control and ±100 the full control effect; potency means the concentration at half of the fitted maximal effect.

Compound | activity change, negative = growth inhibition [%] | Potency
COc1ccc(C(=O)N/N=c2\oc3ccccc3cc2C(N)=O)cc1 | -8.26 | –
CNc1ncnc2ccc(-c3cccc(NS(C)(=O)=O)c3)cc12 | – | 11.6 µM (active)
C=O | 10.9 | –
Cc1ccc(C(=O)N/C(=C/c2ccco2)C(=O)NCCc2c[nH]c3ccccc23)cc1C | -41.2 | –
CCCc1ccc(OCC(O)CN2CCN(CCO)CC2)cc1 (stereo unspecified) | 6.86 | –
O=S1(=O)CC(N2CCSCC2)CN1Cc1cn(Cc2cccc(Cl)c2)nn1 (stereo unspecified) | 1.41 | –
COCCCNc1nc2c(-c3cccc(C(F)(F)F)c3)nnn2c2ccccc12 | -12 | –
CC(=O)NC(CC(=O)Nc1nccs1)c1ccccc1 (stereo unspecified) | – | inactive
CS(=O)(=O)N1CCc2cc(C(=O)Nc3ccccc3Br)ccc21 | 1.75 | –
O=C(CSc1nc2ccccc2c(=O)n1Cc1ccc(F)cc1)NCC1CCCO1 (stereo unspecified) | -24.9 | –
COc1cc(-n2c(C)nc3cc(C(=O)NCc4ccco4)ccc32)cc(OC)c1OC | -3.22 | –
CCOC(=O)N1CCC(NC(=O)c2cnn3ccccc23)CC1 | -1.32 | –
O=C(NC(c1ccc(-c2ccccc2)cc1)c1cnccn1)C1CCN(CCOc2ccc(Cl)cc2Cl)CC1 (stereo unspecified) | – | 16.4 µM (active)
CCc1ccccc1N(C)C(=O)C1CCCN(c2ncnc3onc(-c4ccc(F)cc4)c23)C1 (stereo unspecified) | – | 13 µM (active)
C=C(C)COc1ccc(-c2ncncc2-c2ccc(OC)cc2)c(O)c1 | -22.2 | –
COc1cccc(NC(=O)CN(C)C(=O)Cc2ccc(Cl)cc2Cl)c1 | -14.2 | –
Cc1nc2nc(SCC(=O)NCc3ccco3)nn2c(C)c1Cc1ccccc1 | -19.4 | –
Cc1c(C=O)c2ccccc2n1CC(=O)O | -0.794 | –
CN(Cc1ccccc1Cl)C(=O)C1CCC(=O)N(CCc2cccc(F)c2)C1 (stereo unspecified) | -24 | –
CSc1ccccc1NC(=O)C(C)N1C(=O)c2ccccc2S1(=O)=O (stereo unspecified) | 17 | –
O=C(NC1CC(=O)N(c2ccccc2)C1)c1ccco1 (stereo unspecified) | 9.32 | –
CCCCCc1c(-c2cccc(Br)c2)ncn1CCc1ccccc1OC | – | 11.6 µM (active)
CCOC(=O)C(C)n1cnc2c(nnn2-c2ccc(F)cc2)c1=O (stereo unspecified) | -2.15 | –
CCc1cc(-c2nnn(CCC3COCCO3)c2CC)ccc1-c1cn(Cc2ccc3ccccc3c2)nn1 (stereo unspecified) | – | 5.8 µM (active)

Compound | activity change, negative = growth inhibition [%] | Potency
Fc1ccc(COc2cccc(-c3n[nH]c(=S)o3)c2)cc1 | -2.08 | –
Cc1ccc(NC(=O)COc2ccc(/C=N\NC(=O)c3cccnc3)cc2)cc1C | -5.23 | –
O=C1c2ccccc2C(Nc2ccc3c(c2)OCCO3)N1Cc1ccco1 (stereo unspecified) | – | 20.6 µM (active)
COc1ccc(-c2cc(-c3nc(-c4cc(OC)c(OC)c(OC)c4)no3)[nH]n2)c(OC)c1 | – | 20.6 µM (active)
CCC(=O)c1ccc(OCC(O)CN2CC(C)OC(C)C2)cc1 (stereo unspecified) | 9.25 | –
NC(=O)NC(=O)CSc1nc2cc([N+](=O)[O-])ccc2n1-c1cccc(C(F)(F)F)c1 | – | 10.3 µM (active)
CC(CCc1ccccc1)NC(=O)c1ccc(Br)o1 (stereo unspecified) | -21.9 | –
CC(=O)NCCNC(=O)c1cc(-c2cccc3ccccc23)nc2ccccc12 | -3.86 | –
Oc1ccc(CNc2ccccc2O)cc1 | – | 25.9 µM (active)
CC(C)NC(=O)N1CCC2(CC1)CCN(C(=O)c1cccn1C)CC2 | 3.36 | –
COc1ccc(OC)c2[nH]c(=O)c(CCNC(=O)C(=O)c3c[nH]c4ccccc34)cc12 | – | 10.3 µM (active)
COc1ccc(NC(=O)CN2C(=O)CSC2=O)cc1 | 4.96 | –
CN(C)S(=O)(=O)c1ccc(C(=O)NCC2(N3CCOCC3)CCCCC2)cc1 | -27 | –
CC[C@@H]1CC2=C(C(=O)OC(C)(C)O2)[C@@H](CC)O1 | -8.36 | –
CCn1c2ccccc2c2cc(NC(=O)COC(=O)c3cc(S(=O)(=O)N4CCCCC4)ccc3Cl)ccc21 | -5.5 | –
Cc1ccc(S(=O)(=O)/N=C(\N)c2ccc(F)cc2)cc1 | 7.94 | –
CCCCNC(=O)N(O)C1N(/N=C/c2ccc(N(C)C)cc2)C(=S)SC1(C)C (stereo unspecified) | 9.36 | –
Cc1ccc(S(=O)(=O)N2CCN(C(=O)COC(=O)CNC(=O)c3ccc(C(C)(C)C)cc3)CC2)c(C)c1 | -6.02 | –
COc1ccc(C(C(=O)NCc2ccccc2)n2c(=O)c(-c3ccccc3)nc3ccccc32)cc1 (stereo unspecified) | – | 14.6 µM (active)
Nc1ncnc2c1ncn2[C@@H]1O[C@H](C(=O)NS(=O)(=O)c2c(Cl)nc3sccn23)[C@@H](O)[C@H]1O | 2.79 | –
O=C(CNC(=O)c1ccccc1F)OCC(=O)c1c[nH]c2ccccc12 | -1.48 | –
Fc1cccc(Cc2noc(CN3CCN(c4cnccn4)CC3)n2)c1 | 1.52 | –
CCOc1ccc(NC(=O)CC2C(=O)N(c3cccc(OC)c3)C(=O)N2C2CCCCC2)cc1 (stereo unspecified) | -29 | –
COc1ccccc1CNC(=O)CCn1c(=O)sc2ccccc21 | -4.97 | –

Compound | activity change, negative = growth inhibition [%] | Potency
O=Cc1c(NCCCN2CCCC2=O)c2ccccc2[nH]c1=O | 1.3 | –
Cc1csc[n+]1CCC1CCCCC1 | – | 20 µM (active)
COc1ccc(SC[C@H](Cc2ccccc2)N2CCN(CCc3ccccc3)CCC2=O)cc1 | – | 23.1 µM (active)
COc1cc(C(=O)N2CCN(C)CC2)cc(OC)c1OC | 9.33 | –
O=C(CN1CCOC1=O)N1CCCC(Nc2ccc(F)c(F)c2)C1 (stereo unspecified) | 5.44 | –
COC(=O)c1cccc(N(CC(=O)NCC2CCCO2)C(=O)CCC(=O)Nc2cc(C)on2)c1 (stereo unspecified) | 12.7 | –
CCOC(=O)C1CCCN(C(=O)CN(c2ccc(OC)cc2)S(=O)(=O)c2c(C)noc2C)C1 (stereo unspecified) | -48.7 | –
CCOC(=O)C1=C(C)NC(=S)NC1c1cccs1 (stereo unspecified) | 2.09 | –
COc1cc([N+](=O)[O-])ccc1NC(=O)CN1CCCC1 | 2.13 | –
CN(CC#CCC(c1ccccc1)c1ccccc1)C(C)(C)C | – | 12.6 µM (active)
Cc1ccc(C(=O)N/C(=C\c2ccc(F)cc2)C(=O)NCCN2CCOCC2)cc1 | 2.67 | –
COc1cc(CC(=O)N2CCC(n3nccc3NC(=O)C3CC3)CC2)cc(OC)c1OC | -0.897 | –
CCOc1ncccc1C(=O)NNC(=O)c1cccc(S(=O)(=O)Nc2ccccc2OC)c1 | -0.192 | –
CCCc1cc(=O)[nH]c(SCC(=O)N2CCN(S(=O)(=O)c3ccc(C)cc3C)CC2)n1 | -5.18 | –
Cc1nn(C(C)CC(=O)O)c(C)c1C (stereo unspecified) | 0.513 | –
Cc1ccc(NC(=S)N/N=C2/CCCc3c(C)cc(C)cc32)cc1 | 4.83 | –
CCOC(=O)C1=C(CNC2CCCCC2)NC(=O)NC1c1cc(C)ccc1C (stereo unspecified) | – | 25.9 µM (active)
CC(=O)N1CCN(c2cccc(C)c2C)CC1 | 4.39 | –
CCOC(=O)Cn1c(=O)n(Cc2ccc(OC)cc2)c(=O)c2cccnc21 | – | inactive
O=S(=O)(Nc1ccc(Cl)cn1)c1cnc(Cl)c(Br)c1 | -18.1 | –
Cc1cc(N2CCOCC2)nc(-c2ccc(Br)cc2)n1 | -12.4 | –
CCCCN(CC(=O)NC(C)(C)C)C(=O)C(=O)Nc1ccc2c(c1)OCCO2 | 1.35 | –
Cc1cccc(-n2c(Cc3cc(=O)[nH]c(=O)[nH]3)nnc2SCC(=O)Nc2cccc(C(F)(F)F)c2)c1 | -2.7 | –
O=C(CN1C(=O)CCn2nc(-c3ccccc3)cc21)NCc1ccccc1 | -2.41 | –

Compound | activity change, negative = growth inhibition [%] | Potency
CCOc1ccc(CN(C)C(=O)c2ccc(=O)[nH]c2)cc1 | 14.4 | –
Cc1cccc(N2CCN(C(=O)c3cc4c(=O)[nH]c5ccccc5c4n3C)CC2)c1C | – | 18.4 µM (active)
O=C(COC(=O)CCOc1ccccc1)Nc1cc(S(=O)(=O)N2CCCCC2)ccc1Cl | 7.55 | –
COc1ccc(C2(C)NC(=O)N(CC(=O)c3ccc4c(c3)OCO4)C2=O)cc1 (stereo unspecified) | -16.2 | –
COc1ccc2c(CC(=O)N3CCc4cc(OC)c(OC)cc4C3)coc2c1 | -2.85 | –
CCOC(=O)c1c(-c2ccccc2)oc2cc(Br)c(O)cc12 | -23 | –
O=C(CN1C(=O)COc2ccc(Cl)cc21)N1CCOCC1 | 14.1 | –
COc1cc(NC(=O)CSc2nc3nc(C)c(Cc4ccc(C)cc4)c(C)n3n2)cc(OC)c1OC | – | 13 µM (active)
COc1ccc2oc(C(=O)NCc3ccco3)c(C)c2c1 | -28.7 | –
CCCCn1c(N)c(N(Cc2ccccc2OC)C(=O)COc2cc(C)ccc2Cl)c(=O)[nH]c1=O | 0.516 | –
C=CCn1c2ccccc2c2nnc(SC(CC)C(=O)Nc3nc(C)c(C(=O)OCC)s3)nc21 (stereo unspecified) | – | 11.6 µM (active)
O=C(NN=Cc1ccc([N+](=O)[O-])cc1)C1CC1 | -7.32 | –
O=C(CC(NCc1cccnc1)C(=O)O)Nc1ccc(O)cc1 (stereo unspecified) | – | inactive
CCCCn1c(N)c(N(CCOC)C(=O)CSCC(=O)Nc2cccc(C)c2)c(=O)[nH]c1=O | -2.79 | –
Cc1ccc(NC(=O)CCCn2c(=O)c3cccn3c3ccccc32)cc1Cl | -24.8 | –
CC(O)CN(Cc1ccc(Cl)cc1)CC(C)O (stereo unspecified) | 1.11 | –
CC1CCN(C(=O)Cn2cc(C(=O)c3ccco3)c3ccccc32)CC1 | -12.7 | –
COc1ccc(N2CC(C(=O)N[C@@H](C)C(=O)N3CCCCC3)CC2=O)cc1 (stereo partly specified) | 2.81 | –
Cc1ccc2c(c1)C1C[N+](C)(CC(=O)c3ccccc3)CCC1N2C(=O)c1ccccc1Cl (stereo unspecified) | -1.83 | –
CCn1c(Cc2cccs2)nnc1SCC(=O)c1ccc(C)cc1 | – | 11.2 µM (active)
CCOC(=O)CNc1nc(Cl)nc(Nc2ccc(OC)cc2OC)n1 | -6.66 | –
N#Cc1nc(COc2ccc(Cl)cc2)oc1N1CCCC1 | -22 | –
O=c1[nH]c2c(c(=O)n1-c1ccccc1)CCO2 | -15.9 | –
NC(=O)c1oc2ccccc2c1NC(=O)Cc1ccccc1 | 6.31 | –
